From PubChem BioAssay (EPA / NIEHS)
Several values for one entry are separate records, joined by “and”; a condition that tells them apart may be missing. Identical values can stand only once. Where a structure was tested more than once in an assay, its records may differ in their call. Activity calls are given as the source filed them. The calls were made as follows: active = hit-call score of the fitted dose curve at least 0.9, where 1 is the maximum; inactive = score below 0.9.

read-out: Macrophage colony-stimulating factor (MCSF), CSF1 (gene 1435); experiment: BSK_IMphg_MCSF: BioMAP Diversity Plus: IMphg Assay for Macrophage colony-stimulating factor (MCSF) Biomarker Activity (AID 2284293); details: primary human endothelial cells with macrophages
Method: BSK_IMphg is a cell-based, multiplexed-readout assay that uses venular endothelial cells and macrophages, a human vascular primary cell, with measurements taken at 24 hours after chemical dosing in a microplate: 96-well plate.BSK_IMphg_MCSF is an assay component measured in the BSK_IMphg assay. It measures M-CSF antibody related to regulation of gene expression using ELISA technology.Data from the assay component BSK_IMphg_MCSF was analyzed at the endpoint, BSK_IMphg_MCSF, in the positive analysis fitting direction relative to DMSO as the negative control and baseline of activity. Using a type of binding reporter, gain or loss-of-signal activity can be used to understand protein changes. To generalize the intended target to other relatable targets, this assay endpoint is annotated to the 'cytokine' intended target family, where the subfamily is 'colony stimulating factor'.
The levels of cell surface (or secreted, indicated by the prefix "s") biomarker endpoints were measured by ELISA. Overt cytotoxicity to cells in confluent adherent cultures (all systems other than the BT system) was assessed by measuring total protein levels using sulforhodamine B (SRB) staining in parallel cultures at the time of biomarker measurements, indicated as SRB endpoints. For proliferation assays for adherent cell types, individual cell types are cultured at sub-confluence and relative cell numbers quantified by SRB staining at time points optimized for each system (48 h: 3C and CASM3C systems; 72 h: BT and HDF3CGF systems; 96 h: SAg system). SRB was performed by staining cells with 0.1% SRB after fixation with 10% TCA and reading wells at 560 nm.Viability and proliferation of PBMC (T cells) was quantified by Alamar Blue reduction for the SAg and BT systems. For PBMC viability (referred to as PBMC Cytotoxicity within the assay endpoint names), cells were plated (75,000/well in a 96-well plate) and then chemical samples added for 1 h before addition of activators, SEB and TSST-1 (20 ng/mL final concentration each). Cells were incubated for 90 h. Then, Alamar Blue (20 uL/well) (Invitrogen, Cat DAL1100) was added for 6 h, and the plates were read with a fluorescence microplate reader at 546/580 nm (excitation/emission). For PBMC proliferation, cells were plated and activated as above but incubated for only 16 h prior to addition of Alamar Blue. Plates were read after 6 h.

SMILES | outcome | AC50
OCC(F)(F)C(F)(F)C(F)(F)C(F)(F)C(F)(F)C(F)F | inactive | 
C=CC(F)(F)C(F)(F)C(F)(F)C(F)(F)C(F)(F)C(F)(F)C(F)(F)C(F)(F)C=C | inactive | 
FC(F)(Br)C(F)(F)C(F)(F)C(F)(F)C(F)(F)C(F)(F)Br | inactive | 
O=C(O)C(F)(F)C(F)(F)C(F)(F)C(F)(F)C(F)(F)C(F)(F)C(F)(F)C(F)(F)Cl | inactive | 
FC(F)(F)C(F)(F)C(F)(F)C(F)(F)C(F)(F)CCI | inactive | 
C=C(C)C(=O)OCC(F)(F)C(F)(F)C(F)(F)F | inactive | 
CCO[Si](CCC(F)(F)C(F)(F)C(F)(F)C(F)(F)C(F)(F)C(F)(F)F)(OCC)OCC | inactive | 
OCC(F)(F)C(F)(F)C(F)(F)C(F)F | inactive | 
O=C(O)C=C(C(F)(F)F)C(F)(F)F | inactive | 
FC(F)(I)C(F)(F)C(F)(F)C(F)(F)I | inactive | 30 µM (active) and 19.6 µM (active)
C=CC(=O)OCC(F)(F)C(F)(F)C(F)(F)C(F)(F)COC(=O)C=C | inactive | 
FC1CC(F)(F)C(F)(F)C1(F)F (stereo not given) | inactive | 
N=C(N)C(F)(F)C(F)(F)C(F)(F)C(F)(F)C(F)(F)C(F)(F)C(F)(F)F | inactive | 
O=S(=O)(OCCOC(F)(F)F)C(F)(F)F | inactive | 
CCCCCCCCC(F)(F)C(F)(F)C(F)(F)C(F)(F)C(F)(F)C(F)(F)F | inactive | 
FC(F)(F)C(F)(F)CNCC(F)(F)C(F)(F)F | inactive | 
O=C(Cl)C(F)(F)C(F)(F)C(F)(F)C(F)(F)C(F)(F)C(F)(F)C(F)(F)C(F)(F)F | inactive | 
OCC(F)(F)C(F)(F)C(F)(F)F | inactive | 
FC(F)(F)C(F)(F)C(F)(F)C(F)(F)C(F)(F)C(F)(F)C(F)(F)C(F)(F)F | inactive | 

SMILES | outcome | AC50
O=S(=O)(O)C(F)(F)C(F)(F)C(F)(F)C(F)(F)C(F)(F)C(F)(F)C(F)(F)F | inactive | 
OCC(F)(F)C(F)(F)C(F)(F)C(F)(F)C(F)(F)C(F)(F)F | inactive | 
FC(F)(F)C(F)(F)C(F)(F)C(F)(F)C(F)(F)C(F)(F)C(F)(F)Br | inactive | 
FC(F)(F)C(F)(F)C(F)(F)N(C(F)(F)C(F)(F)C(F)(F)F)C(F)(F)C(F)(F)C(F)(F)F | inactive | 
CC(C)(C)C(=O)CC(=O)C(F)(F)C(F)(F)C(F)(F)F | inactive | 
OCCCC(F)(F)C(F)(F)C(F)(F)C(F)(F)C(F)(F)C(F)(F)C(F)(F)F | inactive | 45.8 µM (active)
FC(F)(F)C(F)(F)C(F)(F)C(F)(F)C(F)(F)C(F)(F)C(F)(F)I | inactive | 
O=C(O)C(F)(OC(F)(F)C(F)(OC(F)(F)C(F)(OC(F)(F)C(F)(F)C(F)(F)F)C(F)(F)F)C(F)(F)F)C(F)(F)F (stereo not given) | inactive | 
O=C(O)C(F)(F)C(F)(F)C(F)(F)C(F)(F)C(F)(F)C(F)(F)C(F)(F)C(F)(F)C(F)(F)C(F)(F)C(F)(F)C(F)(F)C(F)(F)F | inactive | 
FC(F)(F)C(F)(F)C(F)(F)C(F)(F)C(F)(F)C(F)(F)CCS | inactive | 
C=C(C)C(=O)OCCC(F)(F)C(F)(F)C(F)(F)C(F)(F)C(F)(C(F)(F)F)C(F)(F)F | inactive | 
O=C(O)C(F)(F)C(F)(F)OC(F)(F)F | inactive | 
OCCCC(F)(F)C(F)(F)C(F)(F)F | inactive | 
FC(F)(F)C(F)(F)C(F)(F)CI | inactive | 
NC(=O)C(F)(F)C(F)(F)C(F)(F)C(F)(F)F | inactive | 
O=P(O)(O)OCCC(F)(F)C(F)(F)C(F)(F)C(F)(F)C(F)(F)C(F)(F)F | inactive | 
C=CC(=O)OCC(F)(F)C(F)(F)C(F)(F)C(F)(F)C(F)(F)C(F)(F)C(F)(F)F | inactive | 
FC(F)(F)C(F)(F)C(F)(F)C(F)(F)C(F)(F)C(F)(F)C(F)(F)C(F)(F)CCS | inactive | 
C=C(C)C(=O)OCC(F)(F)C(F)(F)C(F)(F)C(F)(F)C(F)(F)C(F)(F)C(F)(F)F | inactive | 
